Among the test systems are TYRO3; ULK1; ULK2; ULK3; VRK2; WEE1; WEE2; WNK1; WNK2; WNK3; WNK4.
What all share (settings): concentration: 1 μM, replicates: in singlicate; n = 1
For experiment [1], the system named is TYK2(JH2domain-pseudokinase).
The subject of a further experiment is T1, VEGFR2.
T1 construct: gene KDR

In another experiment the test system is T2, VPS34.
T2 construct: gene PIK3C3

Another experiment concerns T3, YANK1.
T3 construct: gene STK32A

For the next experiment, the system named is T4, YANK2.
T4 construct: gene STK32B

Another experiment relates to T5, YANK3.
T5 construct: gene STK32C

A further experiment relates to T6, YES.
T6 construct: gene YES1

In the next experiment the test system is T7, YSK1.
T7 construct: gene STK25

Another experiment deals with T8, YSK4.
T8 construct: gene MAP3K19
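Also: KINOMEscan kinase panel screen.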

As for `Cl.Cl.NCC(NCc1ccc(-c2ccnc3[nH]ccc23)s1)c1ccccc1` (centres unmarked) [GSK1321565], the “%Inh” value in experiment [1] turned out to be 43%; in the experiment on TYRO3, 0%; in the experiment on ULK1 it was 67%; in the experiment on ULK2 it was 9%; in the experiment on ULK3, 15%; in the experiment with VEGFR2 it was 17%. Moreover, the “%Inh” value is reported as 7% with VPS34; 20% in the experiment with VRK2; 13% in the experiment with WEE1; 0% with WEE2; 0% in the experiment with WNK1; 11% in the experiment on WNK2. In addition, the “%Inh” value in the experiment on WNK3 came to 26%; with WNK4 it was 0%; in the experiment with YANK1, 0%; with YANK2, 0%; with YANK3, 0%; in the experiment with YES it was 0%. For the same molecule, the figures for the “%Inh” value in the experiment with YSK1 and with YSK4 were 0% and 99.3%, respectively.

Regarding `O=C(Nc1cccc(Oc2ccc3nc(NC(=O)C4CC4)cn3n2)c1)c1ccccc1C(F)(F)F`, the “%Inh” value is recorded as 0% in experiment [1]; 36% with TYRO3; 0% in the experiment with ULK1; 0% with ULK2; 1% with ULK3; 99.8% in the experiment with VEGFR2. Further, the “%Inh” value is 0% in the experiment on VPS34; 0% in the experiment with VRK2; 22% with WEE1; 0% with WEE2; 0% in the experiment with WNK1; 0% in the experiment with WNK2. For the same molecule, the “%Inh” value in the experiment on WNK3 came to 0%; in the experiment on WNK4 it was 13%; in the experiment on YANK1, 0%; in the experiment on YANK2, 0%; in the experiment with YANK3, 0%; with YES it was 50%. The “%Inh” value is 9% in the experiment on YSK1 and 70% in the experiment on YSK4.

`Nc1ncc(-c2ccc3nccc(-c4ccncc4)c3c2)cc1S(=O)(=O)N1CCOCC1` [GSK1627798]: the “%Inh” value in [1] is 21%; in the experiment with TYRO3, 0%; with ULK1, 0%; in the experiment with ULK2, 0%; in the experiment on ULK3 it was 6%; in the experiment with VEGFR2, 0%. Moreover, the “%Inh” value stood at 93.3% in the experiment on VPS34; 0% in the experiment with VRK2; 0% in the experiment with WEE1; 3% with WEE2; 0% in the experiment with WNK1; 0% in the experiment with WNK2. Moreover, the “%Inh” value amounted to 4% in the experiment with WNK3; 9% with WNK4; 4% in the experiment with YANK1; 0% in the experiment on YANK2; 22% in the experiment on YANK3; 0% in the experiment with YES. Also, the “%Inh” value with YSK1 is 0%; in the experiment on YSK4 it was 88%.

In the case of `Cl.Cl.NCC(C(=O)Nc1cc(Br)c(-c2ccnc3[nH]ccc23)s1)c1ccccc1` (centres unmarked) [GSK1269851], the “%Inh” value in experiment [1] is 18%; with TYRO3 it was 0%; in the experiment with ULK1, 23%; with ULK2, 0%; in the experiment with ULK3 it was 15%; in the experiment on VEGFR2, 0%. Further, the “%Inh” value was found to be 0% with VPS34; 0% in the experiment with VRK2; 0% in the experiment with WEE1; 22% in the experiment with WEE2; 7% in the experiment with WNK1; 100% in the experiment with WNK2. The “%Inh” value in the experiment on WNK3 was 25%; in the experiment with WNK4, 11%; with YANK1, 8%; in the experiment on YANK2, 0%; in the experiment with YANK3, 0%; with YES it was 7%. In addition, the results for the “%Inh” value in the experiment on YSK1 and in the experiment on YSK4 were 0% and 95.5%, respectively.

With `O=C(Nc1n[nH]c2cc(-c3ccoc3)ccc12)C1CC1` [SB-738481], the “%Inh” value in experiment [1] is reported as 7%; with TYRO3, 0%; in the experiment on ULK1, 0%; in the experiment on ULK2, 1%; in the experiment with ULK3, 10%; with VEGFR2, 32%. The “%Inh” value with VPS34, in the experiment with VRK2, in the experiment with WEE1, with WEE2, in the experiment on WNK1 and in the experiment with WNK2 was 0% in each case. In addition, the “%Inh” value in the experiment with WNK3 is reported as 0%; in the experiment with WNK4, 7%; with YANK1, 0%; in the experiment on YANK2 it was 0%; with YANK3, 0%; with YES, 3%. In addition, the “%Inh” value is 0% with YSK1 and 89% in the experiment with YSK4.

Take `O=C(O)C(F)(F)F.O=C(O)C(F)(F)F.O=c1[nH]ccc2nc(N[C@@H]3CCCNC3)nc(Nc3ccc(S(=O)(=O)N4CCOCC4)cc3)c12` [GSK2177277]: the “%Inh” value is 93.2% in experiment [1]; 15% in the experiment on TYRO3; 100% in the experiment on ULK1; 88% with ULK2; 99.9% with ULK3; 74% with VEGFR2. Besides, the “%Inh” value in the experiment on VPS34 is reported as 91.5%; in the experiment on VRK2 it was 77%; in the experiment with WEE1, 66%; with WEE2, 13%; with WNK1, 0%; in the experiment with WNK2, 29%. The “%Inh” value with WNK3 was 13%; in the experiment with WNK4, 0%; in the experiment with YANK1 it was 96.6%; in the experiment on YANK2 it was 89%; with YANK3, 74%; in the experiment on YES, 75%. Also, the “%Inh” value in the experiment with YSK1 is given as 94.2%; in the experiment on YSK4 it was 99.7%.

Consider `CN1CCN(CCCNc2nccc(-c3c(-c4ccc(F)cc4)nn4cc(C(F)(F)F)ccc34)n2)CC1` [GW621581], for which the “%Inh” value worked out at 12% in [1]; 0% in the experiment with TYRO3; 20% with ULK1; 0% in the experiment with ULK2; 8% with ULK3; 0% in the experiment on VEGFR2. Moreover, the “%Inh” value came out at 8% in the experiment with VPS34; 0% in the experiment with VRK2; 0% with WEE1; 0% in the experiment with WEE2; 3% with WNK1; 13% with WNK2. Further, the “%Inh” value with WNK3 was found to be 0%; with WNK4, 0%; in the experiment with YANK1 it was 0%; in the experiment on YANK2, 8%; in the experiment on YANK3 it was 0%; in the experiment with YES it was 1%. Besides, the entries for the “%Inh” value in the experiment on YSK1 and in the experiment on YSK4 were 0% and 9%, respectively.

`CNC(=O)c1ccccc1Nc1nc(Nc2ccc(N3CCOCC3)cc2)ncc1Cl.Cl` [GSK1576028]: the “%Inh” value was 99.7% in experiment [1]; 85% with TYRO3; 99.6% in the experiment with ULK1; 81% in the experiment on ULK2; 99.8% in the experiment on ULK3; 90% in the experiment with VEGFR2. The “%Inh” value is 0% with VPS34; 21% in the experiment on VRK2; 99.7% in the experiment on WEE1; 100% in the experiment on WEE2; 12% in the experiment on WNK1; 5% in the experiment on WNK2. Moreover, the “%Inh” value is 39% in the experiment with WNK3; 0% in the experiment with WNK4; 58% in the experiment on YANK1; 30% in the experiment on YANK2; 24% in the experiment with YANK3; 98.7% in the experiment on YES. For the same molecule, the “%Inh” value turned out to be 68% in the experiment with YSK1 and 99.9% with YSK4.

For the molecule `CC(C)c1nc(-c2cccc(NS(=O)(=O)c3c(F)cccc3F)c2F)c(-c2ccnc(Nc3ccc(N4CCOCC4)nc3)n2)s1` [GSK2008607], the “%Inh” value came to 17% in [1]; 100% in the experiment with TYRO3; 63% in the experiment on ULK1; 83% in the experiment on ULK2; 98.9% in the experiment with ULK3; 94.5% in the experiment on VEGFR2. The “%Inh” value in the experiment with VPS34 worked out at 0%; with VRK2, 0%; with WEE1 it was 0%; in the experiment with WEE2, 0%; in the experiment with WNK1 it was 3%; in the experiment on WNK2 it was 13%. The “%Inh” value in the experiment with WNK3 is listed as 23%; in the experiment on WNK4, 59%; in the experiment on YANK1 it was 14%; with YANK2, 48%; in the experiment with YANK3, 1%; in the experiment on YES, 99.6%. The “%Inh” value in the experiment on YSK1 was 56%; in the experiment on YSK4 it was 85%.

Take `COC(=O)Nc1nc2ccc(Oc3ccc(NC(=O)Nc4cc(C(F)(F)F)ccc4F)cc3)cc2n1C.Cl` [GW692089]: the “%Inh” value in experiment [1] was 18%; with TYRO3, 0%; in the experiment with ULK1, 0%; with ULK2, 0%; with ULK3 it was 0%; in the experiment with VEGFR2, 43%. Moreover, the “%Inh” value in the experiment with VPS34 stood at 0%; in the experiment with VRK2, 56%; in the experiment on WEE1, 2%; in the experiment on WEE2, 0%; in the experiment on WNK1, 0%; in the experiment on WNK2, 0%. The “%Inh” value with WNK3 is on record as 46%; in the experiment with WNK4, 28%; with YANK1, 0%; with YANK2, 19%; with YANK3, 0%; with YES it was 0%. The entries for the “%Inh” value in the experiment with YSK1 and with YSK4 were 0% and 36%, respectively.

(Values after paper PMC5540273 (PLoS ONE, 2017).)
